Measurements published in PubChem BioAssay AID1259240 (Keith Lab, Institute of Cancer Science, University of …, 2017).
Active and inactive are the calls of the source. No stated cut-off is given here; in the data, active means fold change mostly below about -2 (no sharp cut-off); inactive means mostly above about -1.8.

test: TERT promoter activity modulators, primary screen, cell-based, luciferase reporter, human (AID 1259240); conditions: A2780 TERT promoter luciferase reporter, 16 h; at 20 µM, fold versus average of vehicle-only wells

Fold change, active:
O=C(CN1C(=O)COc2ccc(S(=O)(=O)N3CCOCC3)cc21)N1CCOCC1 -2.24
CN(C)c1nc(C(=O)OCCO)nc(N(C)C)n1 -3.45
Cc1nc2ncccn2c1-c1csc(Nc2ccc(Cl)cc2)n1 -2.31
OC(c1ccccc1)c1nn(CN2CCOCC2)c(=S)n1-c1ccccc1 (stereo not given) -3.71
CCCc1nc2ccccc2c2nc(N)nn12 -2.02
COc1ccc(Nc2ncc(F)c(N3CCOCC3)n2)cc1 -3.37
O=C(CC1(O)C(=O)Nc2ccc(Br)cc21)c1cccs1 (stereo not given) -6.1
Cc1ccc(-c2noc(-c3ccccc3Cl)n2)cc1 -93.3

Fold change, inactive:
CCN(Cc1ccccc1)C(=O)C1CCCN1S(=O)(=O)c1cccc2nsnc12 (stereo not given) 1.58
COC(=O)c1ccc(-c2nn(C)c(=O)c3ccccc23)cc1 -1.09
CCOC(=O)CNc1c(N(C)C2CCCCC2)c(=O)c1=O -1.1
O=C(CSc1nncc2ccccc12)Nc1ccccc1 1.07
Cc1ccc(-c2cc(C(F)F)n3ncc(C(=O)N4CCC(C)CC4)c3n2)cc1 1.16
Cc1ccc(N2CN=c3s/c(=C4\C(=O)Nc5ccccc54)c(=O)n3C2)cc1 -1.33
O=C(Nc1nccs1)c1cc2ccccc2c(=O)s1 -1.86
Cc1cc(NC(=O)CSc2nnc(Cc3cc(=O)[nH]c(=O)[nH]3)n2-c2ccccc2)no1 -1.88
N#Cc1cn(CC(=O)NCCc2c[nH]c3ccccc23)c2ccccc12 -1.14
CCOP(=O)(OCC)C(Nc1ccccc1)c1ccco1 (stereo not given) 1.02
O=C(CC1(CC2=NS(=O)(=O)c3ccccc3N2)CCCC1)NCc1ccccc1 -1.27
Cc1sc2nc3ccc(N4CCCC4)nn3c(=O)c2c1C -1.02
CCc1nc2c(cnn2-c2ccc(F)cc2)c(=O)n1-c1ccc(OC)c(Cl)c1 1.04
COCC(=O)N1N=C(c2ccc(NS(C)(=O)=O)cc2)CC1c1ccco1 (stereo not given) 1.02
COc1cc2[nH]c(=O)n(CC3CCCO3)c(=O)c2cc1OC (stereo not given) 1.01
CCOC(=O)Cn1c(=O)oc2cc(S(=O)(=O)NCc3ccccn3)ccc21 1.36
O=C(NCc1cccnc1)c1cccc(NC2=NC3CS(=O)(=O)CC3S2)c1 (stereo not given) -1.24
COc1cc(OC)c(-c2nc(-c3ccc(C)cc3)no2)cc1OC 1.55
CN1CCN(C(=O)c2cc3c(=O)[nH]c4ccccc4c3n2C)CC1 -1.19
Cc1csc(NC(=O)C2CCCN(S(=O)(=O)c3c(C)[nH]c(=O)[nH]c3=O)C2)n1 (stereo not given) -1.1
COc1ccc(S(=O)(=O)n2nc(-c3ccc(Cl)cc3)cc2N)cc1OC 1.41
O=C(NCc1ccncc1)c1cc(-c2ccc3c(c2)OCO3)nc2ccccc12 -1.04
CCCCC1=NN(C(=O)C(=O)Nc2ccc(Br)cc2)C(O)(C(F)(F)F)C1 (stereo not given) 1.01
COc1ccc(OC)c(S(=O)(=O)c2cc3cccc(OC)c3oc2=O)c1 -1.07
c1csc(CSc2nnc3sc4ccccc4n23)c1 1.26
O=C(COc1ccc(Cl)cc1)Nc1ccc2nc3n(c(=O)c2c1)CCCCC3 -1.27
O=c1c(O)c(-c2ccc3c(c2)OCO3)oc2ccccc12 1
COc1cc2cc(=O)[nH]c(C)c2cc1OC 1.08
COCC(=O)N1N=C(c2ccc(NS(C)(=O)=O)cc2)CC1c1ccccc1 (stereo not given) 1.13
COc1cccc(C(=O)Cn2c(=O)n(C3CCCC3)c(=O)c3cc(OC)c(OC)cc32)c1 -1.38
O=C(NC1CCCCCC1)C1CCC(CNc2c(NC3CCCCC3)c(=O)c2=O)CC1 (stereo not given) -1.28

outcome, inactive:
Cc1ccc(C2C3=C(CC(C)(C)CC3=O)Nc3ncnn32)cc1 (stereo not given)
